This is an account of results in PubChem BioAssay.

Values without a mark were called inactive. How the calls were made is not given here.

For this test, the target named is Pantothenate synthetase (Mycobacterium tuberculosis (strain ATCC 25618 / H37Rv)) (UniProt P9WIL5). As to the kind of experiment: Coupled enzyme confirmation of inhibitors against recombinant Mtb PanC (AID 375).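 Further: 0% = full reaction with vehicle and 100% = no enzyme background.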 The following applies: coupled enzyme assay; at 10 µM, active compounds read high.
Chain of Pantothenate synthetase (Mycobacterium tuberculosis (strain ATCC 25618 / H37Rv)) (P9WIL5 whole entry, looked up): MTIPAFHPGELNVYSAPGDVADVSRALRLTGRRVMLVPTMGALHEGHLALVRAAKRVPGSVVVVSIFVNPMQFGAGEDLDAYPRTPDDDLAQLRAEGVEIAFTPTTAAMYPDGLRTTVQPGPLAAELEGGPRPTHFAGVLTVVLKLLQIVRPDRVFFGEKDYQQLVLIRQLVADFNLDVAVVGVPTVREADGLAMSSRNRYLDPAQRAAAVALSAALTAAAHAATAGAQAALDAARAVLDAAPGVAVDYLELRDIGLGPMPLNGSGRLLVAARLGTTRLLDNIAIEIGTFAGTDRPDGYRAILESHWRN
For the molecule `CCOC(=O)CNC(=O)C(Cc1ccccc1)NS(=O)(=O)c1ccc2c(c1)CCC(=O)N2` (stereo not given), the inhibition (usually how much of the control response was suppressed) was 0%.

Turning to `COCc1nnc(NC(=O)c2ccc(NC(C)=O)cc2)s1`, the inhibition is 2%.

As to `Cc1csc(NC(=O)c2cc3c(s2)-c2ccccc2OC3)n1`, the inhibition is 0%.

Consider `Cc1ccc(N2C(=O)c3ccccc3C2Nc2cccnc2)nc1` (stereo not given), for which the inhibition was 1%.

Turning to `CC(=O)c1ccc(-c2nc3ccccc3n2C)o1`, the inhibition was 0%.

For the molecule `O=C(OCC(=O)N1CCCC1)c1ccccc1OCc1ccccc1`, the inhibition is 0%.

On to `COc1cc(-c2nnc(SCC(=O)c3ccc(C)cc3)o2)cc(OC)c1OC`, for which the inhibition is 0%.

In the case of `O=C(CS(=O)CC(=O)Nc1cccc2c1CCCC2)Nc1ccc(F)cc1` (stereo not given), the inhibition is 0%.

As to `Cc1nc2c(c(=O)n1CC1CCCO1)c1nc3ccccc3nc1n2CC(C)C` (stereo not given), the inhibition was 0%.

`CC(=O)N1c2c(cc(Br)cc2S(=O)(=O)NCC2COc3ccccc3O2)CC1C` (stereo not given): the inhibition is 2%.

Turning to `O=C(COc1ccccc1Cl)OCC(=O)N1CCN(S(=O)(=O)c2ccccc2)CC1`, the inhibition is 8%.

Regarding `CCN(CC)S(=O)(=O)c1ccc2oc(C(=O)O)c(C)c2c1`, the inhibition was 0%.

As to `C=CCN1C(=O)/C(=C2/Sc3ccccc3N2C)SC1=Nc1c(C)n[nH]c1C`, the inhibition was 1%.

For the molecule `Cc1nc2ccccc2c2oc(C(=O)NCCCN3CCCC3=O)cc12`, the inhibition was 7%.

Take `Cc1ccc2nc(NC(=O)Cn3cc4c(n3)CCCCC4)sc2c1`: the inhibition was 0%.

With `O=C(Nc1ccccc1)N(CCN1CCOCC1)Cc1ccccc1F`, the inhibition was 0%.

Regarding `CCn1c(CSc2nnc(-c3cccnc3)n2-c2ccccc2C)nc2cc(C(=O)O)ccc21`, the inhibition is 0%.

For the molecule `CCOC(=O)C1=C(c2ccccc2)Nc2nc(C)nn2C1c1cccc(OC)c1OC` (stereo not given), the inhibition is 0%.

As to `Cc1noc(C)c1C(=O)N1CCN(C(=O)c2sc3cc(Cl)ccc3c2Cl)CC1`, the inhibition was 7%.

In the case of `COC(=O)CNC(=O)COC(=O)c1cc(Cl)cc(Cl)c1N`, the inhibition was 0%.

Take `Cn1c(SCC(=O)c2ccc(-c3ccccc3)cc2)nnc1-c1ccco1`: the inhibition was 2%.

Regarding `CC(C)COC(=O)C1C2C=CC3(CN(C(C)c4ccc(Br)cc4)C(=O)C13)O2` (stereo not given), the inhibition is 8%.

As to `O=C(C1CCN(S(=O)(=O)c2ccc(-n3cnnn3)cc2)CC1)N1CCN(c2ccccc2)CC1`, the inhibition is 11%.

As to `O=C(O)C(c1ccccc1)N1CCCC1` (stereo not given), the inhibition was 0%.

Regarding `O=C(c1cn(-c2ccccc2)nc1-c1cccs1)N1CCN(c2ccccn2)CC1`, the inhibition is 2%.

In the case of `Cc1ccc2cc(C(c3nnnn3C3CCCC3)N3CCN(c4ccc(F)cc4)CC3)c(=O)[nH]c2c1` (stereo not given), the inhibition was 6%.

`CC(C)=CC(=O)OCC(=O)NC(=O)NC(C)(C)C`: the inhibition was 0%.

Consider `CCn1cc(C2=NOC(C(=O)Nc3c(C)nn(Cc4ccc(F)cc4)c3C)C2)c(C)n1` (stereo not given), for which the inhibition is 0%.

With `CCCCCc1c(O)c2ccccc2[nH]c1=O`, the inhibition is 0%.

With `COC(=O)c1ccccc1OCC(=O)NC1CCCCC1`, the inhibition is 0%.

As for `CCOC(=O)C1=C(c2ccccc2)NC(=O)NC1c1ccc(N(C)C)cc1` (stereo not given), the inhibition was 0%.

With `O=C(O)CCc1cc(I)c(Oc2ccc(O)c(I)c2)c(I)c1`, the inhibition is 8%.

Turning to `Cc1csc(NC(=O)CCn2c(=O)oc3ccccc32)n1`, the inhibition was 1%.

`C=C(C)COc1ccc(-c2nc(N)ncc2-c2ccc(OC)cc2)c(O)c1`: the inhibition was 2%.

As to `COc1cccc(-c2nnc3sc(-c4ccc(C)cc4)nn23)c1`, the inhibition was 0%.

Regarding `O=C(C1CCCO1)N1CCc2ccccc21` (stereo not given), the inhibition is 10%.

Turning to `O=C(CSc1nnc(C2COc3ccccc3O2)o1)N1CCCc2ccccc21` (stereo not given), the inhibition was 0%.

`CCN(C(=O)c1c(-c2ccccc2)noc1C)c1ccccc1`: the inhibition is 0%.

`CCOC(=O)C(NC(=O)c1ccc(OC)cc1)(N1CCOCC1)C(F)(F)F` (stereo not given): the inhibition is 2%.

On to `Cc1cc(C)nc(SCC(=O)Nc2ncc3c(n2)CCCC3=O)n1`, for which the inhibition is 0%.
